Source: PubChem BioAssay (NCI)
About 83,000 compounds went through this panel and 20% of them were active in at least one assay; those are over-represented in the sample as a whole.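 The endpoint reported here, percent growth, reads 100 for growth as untreated, 0 for no net growth and -100 for all cells dead.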 Activity calls are given as the source filed them. The calls were made as follows: active = growth percent below 10; inactive = the rest.

How the values were obtained:
Test in all cases: NCI-60 one-dose screen, 48 h (100 = growth as untreated, 0 = no growth, -100 = all killed)
Settings in all cases: 10 µM unless noted
DU-145 prostate = tested on: DU-145 prostate
K-562 leukemia = tested on: K-562 leukemia
MALME-3M melanoma = tested on: MALME-3M melanoma
MDA-MB-231 breast = tested on: MDA-MB-231 breast
RXF 393 renal = tested on: RXF 393 renal
SF-268 CNS = tested on: SF-268 CNS
SF-295 CNS = tested on: SF-295 CNS
SF-539 CNS = tested on: SF-539 CNS
UACC-257 melanoma = tested on: UACC-257 melanoma
M14 melanoma = tested on: M14 melanoma
HCT-15 colon = tested on: HCT-15 colon
HT29 colon = tested on: HT29 colon
SNB-75 CNS = tested on: SNB-75 CNS
SNB-19 CNS = tested on: SNB-19 CNS
U251 CNS = tested on: U251 CNS
PC-3 prostate = tested on: PC-3 prostate
SK-MEL-5 melanoma = tested on: SK-MEL-5 melanoma
UACC-62 melanoma = tested on: UACC-62 melanoma
LOX IMVI melanoma = tested on: LOX IMVI melanoma
SK-MEL-28 melanoma = tested on: SK-MEL-28 melanoma

Measured: growth

Nc1cc(N)c2cccnc2c1O
inactive: DU-145 prostate 72.7% | K-562 leukemia 37.5% | MALME-3M melanoma 85% | MDA-MB-231 breast 78.6% | RXF 393 renal 74.9% | SF-268 CNS 83.4% | SF-295 CNS 63.2% | SF-539 CNS 66.1% | UACC-257 melanoma 76.1% | M14 melanoma 76.5% | HCT-15 colon 83.7% | HT29 colon 87.4% | SNB-75 CNS 104% | SNB-19 CNS 64.2% | U251 CNS 68.3% | PC-3 prostate 80.7% | SK-MEL-5 melanoma 62.9% | UACC-62 melanoma 43% | LOX IMVI melanoma 42.3%

C=C(C)[C@@H]1CC[C@]2(C=O)CC[C@]3(C)[C@H](CC[C@@H]4[C@@]5(C)CCCNC(C)(C)[C@@H]5CC[C@]43C)[C@@H]12
inactive: DU-145 prostate 77.6% | MALME-3M melanoma 77.7% | MDA-MB-231 breast 91.2% | RXF 393 renal 85.9% | SF-268 CNS 90.8% | SF-295 CNS 105% | SF-539 CNS 90.1% | UACC-257 melanoma 86.6% | M14 melanoma 81% | HCT-15 colon 34.3% | HT29 colon 14% | SNB-75 CNS 110% | SNB-19 CNS 84.6% | U251 CNS 50.4% | PC-3 prostate 48% | SK-MEL-5 melanoma 66% | UACC-62 melanoma 69.9% | LOX IMVI melanoma 84.9% | SK-MEL-28 melanoma 96.7%
active: K-562 leukemia 0.984%

CN1CCCC1=Nc1ccccc1
inactive: DU-145 prostate 116% | K-562 leukemia 100% | MALME-3M melanoma 104% | MDA-MB-231 breast 109% | RXF 393 renal 103% | SF-268 CNS 124% | SF-295 CNS 96.7% | SF-539 CNS 113% | UACC-257 melanoma 101% | M14 melanoma 117% | HCT-15 colon 111% | HT29 colon 98.1% | SNB-75 CNS 80% | SNB-19 CNS 107% | U251 CNS 94.7% | PC-3 prostate 96.9% | SK-MEL-5 melanoma 104% | UACC-62 melanoma 91.4% | LOX IMVI melanoma 96.6% | SK-MEL-28 melanoma 96.6%

O=C(Nc1ccc2cc3ccc(NC(=O)N4CCCCCC4)cc3nc2c1)N1CCCCCC1
active: DU-145 prostate -25.7% | K-562 leukemia -11.1% | MALME-3M melanoma -85.3% | MDA-MB-231 breast -69.1% | RXF 393 renal -76.3% | SF-268 CNS -41.3% | SF-295 CNS -79.4% | SF-539 CNS -71.1% | UACC-257 melanoma -75.7% | M14 melanoma -66.2% | HCT-15 colon -47.4% | HT29 colon -36.2% | SNB-75 CNS -88.4% | SNB-19 CNS 1.3% | U251 CNS -58.8% | PC-3 prostate 5.93% | SK-MEL-5 melanoma -94.4% | UACC-62 melanoma -66.6% | LOX IMVI melanoma -85%

COc1ccccc1C(C[N+](=O)[O-])c1c(-c2ccccc2)[nH]c2cc(C)ccc12 (configuration not stated)
inactive: DU-145 prostate 101% | MALME-3M melanoma 61.2% | MDA-MB-231 breast 55.4% | RXF 393 renal 74.7% | SF-268 CNS 78.6% | SF-295 CNS 54.1% | SF-539 CNS 84.2% | UACC-257 melanoma 83% | M14 melanoma 45.6% | HCT-15 colon 44% | HT29 colon 35.8% | SNB-75 CNS 42.7% | SNB-19 CNS 81% | U251 CNS 83.9% | PC-3 prostate 69.5% | SK-MEL-5 melanoma 74.9% | UACC-62 melanoma 43.8% | LOX IMVI melanoma 70.1% | SK-MEL-28 melanoma 78.9%
active: K-562 leukemia 8.66%

Cc1c(C(=O)NO)sc2ncnc(Nc3ccc(NC(=S)Nc4ccccc4)cc3)c12
inactive: DU-145 prostate 107% | K-562 leukemia 103% | MALME-3M melanoma 99.5% | MDA-MB-231 breast 95% | RXF 393 renal 104% | SF-268 CNS 98.2% | SF-295 CNS 98.3% | SF-539 CNS 100% | UACC-257 melanoma 99.4% | M14 melanoma 104% | HCT-15 colon 95.4% | HT29 colon 103% | SNB-75 CNS 87.9% | SNB-19 CNS 96.5% | U251 CNS 104% | PC-3 prostate 106% | SK-MEL-5 melanoma 101% | UACC-62 melanoma 95% | LOX IMVI melanoma 93.8% | SK-MEL-28 melanoma 105%

CS(=O)(=O)OCCN(CCOS(C)(=O)=O)c1ccc(/C=N/Nc2ccc([N+](=O)[O-])cc2[N+](=O)[O-])cc1
inactive: DU-145 prostate 99.7% | K-562 leukemia 102% | MALME-3M melanoma 86.8% | MDA-MB-231 breast 71.6% | RXF 393 renal 102% | SF-268 CNS 94.1% | SF-295 CNS 79.2% | SF-539 CNS 80.5% | UACC-257 melanoma 96.9% | M14 melanoma 99.3% | HCT-15 colon 100% | HT29 colon 85.9% | SNB-75 CNS 77.2% | SNB-19 CNS 82.7% | U251 CNS 76% | PC-3 prostate 67.3% | SK-MEL-5 melanoma 89.2% | UACC-62 melanoma 78% | LOX IMVI melanoma 63.5% | SK-MEL-28 melanoma 95.7%

N#Cc1c(Nc2ccccc2)nn2cc(-c3nc4ccccc4s3)c(N)nc12
inactive: DU-145 prostate 66% | K-562 leukemia 74.8% | MALME-3M melanoma 40.4% | MDA-MB-231 breast 72.5% | RXF 393 renal 87.8% | SF-268 CNS 70% | SF-295 CNS 99% | SF-539 CNS 58% | UACC-257 melanoma 83.7% | M14 melanoma 58.8% | HCT-15 colon 71% | HT29 colon 81.8% | SNB-75 CNS 55.9% | SNB-19 CNS 76.5% | U251 CNS 84.2% | PC-3 prostate 73.4% | SK-MEL-5 melanoma 67.6% | UACC-62 melanoma 66.8% | LOX IMVI melanoma 67.9% | SK-MEL-28 melanoma 68.7%

CCCCCN1C=C/C(=C\C(=O)N(C)c2ccc(Br)cc2)c2ccccc21
inactive: DU-145 prostate 104% | K-562 leukemia 76.5% | MALME-3M melanoma 96.9% | MDA-MB-231 breast 101% | RXF 393 renal 92.9% | SF-268 CNS 96.2% | SF-295 CNS 99.2% | SF-539 CNS 102% | UACC-257 melanoma 95.1% | M14 melanoma 104% | HCT-15 colon 102% | HT29 colon 91.6% | SNB-75 CNS 91.6% | SNB-19 CNS 99.6% | U251 CNS 92.4% | PC-3 prostate 97.3% | SK-MEL-5 melanoma 97.9% | UACC-62 melanoma 93.7% | LOX IMVI melanoma 87.6% | SK-MEL-28 melanoma 105%

CCCCCN1C=C/C(=C\C(=O)N(C)c2cccc3ccccc23)c2ccccc21
inactive: DU-145 prostate 104% | K-562 leukemia 77.4% | MALME-3M melanoma 94% | MDA-MB-231 breast 106% | RXF 393 renal 107% | SF-268 CNS 95.3% | SF-295 CNS 97.7% | SF-539 CNS 105% | UACC-257 melanoma 106% | M14 melanoma 102% | HCT-15 colon 101% | HT29 colon 90% | SNB-75 CNS 103% | SNB-19 CNS 99.7% | U251 CNS 95.8% | PC-3 prostate 94.4% | SK-MEL-5 melanoma 98.3% | UACC-62 melanoma 87.4% | LOX IMVI melanoma 97.8% | SK-MEL-28 melanoma 107%

CCCNC(=O)Oc1ccc(/C(=C(\C)c2ccccc2)c2ccc(OCCN3CCCCC3)cc2)cc1
inactive: DU-145 prostate 87.9% | K-562 leukemia 10.2% | MALME-3M melanoma 61.3% | MDA-MB-231 breast 81.9% | RXF 393 renal 64.4% | SF-268 CNS 72.6% | SF-295 CNS 55% | SF-539 CNS 37.5% | M14 melanoma 14.1% | HCT-15 colon 19.2% | SNB-75 CNS 88.9% | SNB-19 CNS 79% | U251 CNS 56.4% | PC-3 prostate 57.1% | SK-MEL-5 melanoma 77.8% | UACC-62 melanoma 70.6% | LOX IMVI melanoma 73.8% | SK-MEL-28 melanoma 70.5%
active: UACC-257 melanoma -14.1% | HT29 colon 4.11%

N#CSCC1CC(O)(c2ccccc2)C(c2ccccc2)C(c2ccc(F)cc2)O1 (configuration not stated)
active: DU-145 prostate -4.17% | MALME-3M melanoma -10.9% | MDA-MB-231 breast -4.68% | M14 melanoma -2.19% | HT29 colon 0.506% | LOX IMVI melanoma -1.61%
inactive: K-562 leukemia 12.6% | RXF 393 renal 25.9% | SF-268 CNS 29.9% | SF-295 CNS 52.9% | SF-539 CNS 40.5% | UACC-257 melanoma 60.1% | HCT-15 colon 42.6% | SNB-75 CNS 62.6% | SNB-19 CNS 76.8% | U251 CNS 32.4% | PC-3 prostate 15.9% | SK-MEL-5 melanoma 57.3% | UACC-62 melanoma 41.2%

C=C1C(=O)O[C@H]2[C@H]1CC/C(COC(=O)/C=C/c1c[nH]c3ccccc13)=C\CC[C@@]1(C)O[C@@H]21
inactive: SF-295 CNS 21.8%
active: DU-145 prostate -73.5% | K-562 leukemia -3.41% | MALME-3M melanoma -83.5% | MDA-MB-231 breast -78.4% | RXF 393 renal -94.3% | SF-268 CNS -72.8% | SF-539 CNS -95.5% | UACC-257 melanoma -90.4% | M14 melanoma -76.9% | HCT-15 colon -64.6% | HT29 colon -83.6% | SNB-75 CNS -53.7% | SNB-19 CNS -68.8% | U251 CNS -98.1% | PC-3 prostate -73.4% | SK-MEL-5 melanoma -98.4% | UACC-62 melanoma -71.9% | LOX IMVI melanoma -97.3% | SK-MEL-28 melanoma -54%

O=C1C(=O)c2c(nc3ncccn23)-c2ccccc21
active: DU-145 prostate -96.8% | K-562 leukemia -43.5% | MALME-3M melanoma -96.9% | MDA-MB-231 breast -55.3% | RXF 393 renal -97.2% | SF-268 CNS -70.8% | SF-295 CNS -97.8% | SF-539 CNS -98.3% | UACC-257 melanoma -95.4% | M14 melanoma -87% | HCT-15 colon -67.2% | HT29 colon -17.2% | SNB-75 CNS -92.8% | SNB-19 CNS -88% | U251 CNS -84% | PC-3 prostate -4.28% | SK-MEL-5 melanoma -99.4% | UACC-62 melanoma -92.8% | LOX IMVI melanoma -88% | SK-MEL-28 melanoma -85.7%

O=C1/C(=C\c2cn(Cc3ccccc3)c3ccc(Br)cc23)c2ccccc2N1c1c(Cl)cccc1Cl
inactive: DU-145 prostate 127% | K-562 leukemia 109% | MALME-3M melanoma 109% | MDA-MB-231 breast 98% | RXF 393 renal 101% | SF-268 CNS 113% | SF-295 CNS 98.5% | SF-539 CNS 103% | UACC-257 melanoma 102% | M14 melanoma 105% | HCT-15 colon 102% | HT29 colon 101% | SNB-75 CNS 76.4% | SNB-19 CNS 90.9% | U251 CNS 96.4% | PC-3 prostate 78% | SK-MEL-5 melanoma 104% | UACC-62 melanoma 98.4% | LOX IMVI melanoma 88.8% | SK-MEL-28 melanoma 107%
